This is an account of results in ChEMBL document CHEMBL3433997, “St. Jude Leishmania screening dataset” (2016).

The target in one assay is Hexose transporter 1 (Plasmodium falciparum) (UniProt O97467). Put plainly: ST_JUDE_LEISH: Cytotoxicity at 2uM final concentration against transgenic Leishmania Mexicana promastigotes LmPfHT that are glucose transport deficient and complemented with the Plasmodium falciparum hexose transporter. Activity is measured by DNA content using SYBR green in vitro. The class given is functional.
Regarding `C(=N\Nc1nccc2sc(-c3cccnc3)cc12)/c1ccncc1`, the inhibition came to 5.29%.
As for `O=C(Nc1ccc(Cl)c(C(F)(F)F)c1)c1ccc(Cl)c([N+](=O)[O-])c1`, the inhibition came out at 3.41%.
Still for that read-out and setting: next, `FC(F)(F)c1ccc2c(NN=Cc3cccc(Cl)c3)ccnc2c1`: 5.5%.
The same measure, in the same setting: the figure for `CO/C(=C\C=C\c1cc2cc(Cl)c(Cl)cc2[nH]1)C(=O)NCCCNC12CC3CC(CC(C3)C1)C2` is 1.55%; for `Cc1nc(C)c(-c2ccc(Oc3ccc(Cl)c(Cl)c3)cc2)c(O)c1Br` it is 0.11%.
For `N=c1n(Cc2ccccc2)c2ccccc2n1CC(O)c1ccc(Cl)cc1` (stereo not given), the inhibition is 2.09%.
Still for that read-out and setting: the figure for `C=CCOc1ccc(C(=O)Nc2nonc2-c2ccc(OC)c(OC)c2)cc1` is 1.23%; for `Fc1ccc2[nH]c(-c3cccc(-c4ccc(CNCc5ccccc5)cc4)c3)nc2c1` it is 9.95%.
Same read-out and setting: the figure for `Oc1ccc2[nH]c(-c3cccs3)nc2c1CN1CCC(O)(c2ccccc2)CC1` is 5.23%.
As to `O=C(Nc1ccc(NC2=NCCN2)cc1)c1ccc(C(=O)Nc2ccc(NC3=NCCN3)cc2)cc1`, the inhibition was 18.1%.
As to `CC(=O)NCC(=O)NC1=NC(=N)N(OCc2ccc3ccccc3c2)C(C)(C)N1`, the inhibition came to 1.66%.
Turning to `COc1cccc(NC(=O)c2ccc(NCCCN3CC(C)CC(C)C3)c([N+](=O)[O-])c2)c1` (stereo not given), the inhibition worked out at 2.93%.
`Oc1ccc(CCNCCCCCCNCCc2ccc(Cl)c3ccccc23)cc1O`: the inhibition is -2.07%.
Same read-out and setting: the figure for `COc1ccc2ncc(F)c([C@@H](O)CN3CCC(NCc4cc5c(cn4)OCCO5)CC3)c2c1` is 2.79%; for `Oc1ccc(CCNc2nc(NCc3ccccc3-c3ccccc3)nc(N3CCCNCC3)n2)cc1` it is 2.05%.
As to `CC(=O)N(C)c1cccc(C(=O)Nc2cccc(-c3ccc(-c4nc5cc(C(F)(F)F)ccc5[nH]4)cc3)c2)c1`, the inhibition stood at 4.03%.
Same read-out and setting: the figure for `c1ccc(CNCc2cccc(-c3ccc(-c4nc5ccccc5[nH]4)s3)c2)cc1` is 3.45%.
On to `CCC[C@@H]([C@@H](CC1CCCCC1)C(=O)NC(C(=O)Nc1nccs1)C(CC)c1ccccc1)N(O)C=O` (stereo not given in full), for which the inhibition stood at 0.04%.
The same measure, in the same setting: the figure for `Oc1ccc(CCNc2nc(NCc3ccccc3-c3ccc(F)cc3)nc(N3CCNCC3)n2)cc1` is 3.48%; for `O=C(Nc1cccc(C(F)(F)F)c1)c1ccc(S(=O)(=O)NCC2CCCN(CC3CCCCC3)C2)cc1` (stereo not given) it is 0.41%; for `COc1ccc2[nH]ccc(=NN=Cc3cccc(Cl)c3)c2c1` it is 14.8%.
For the compound `COc1ccc(NC(=O)/C=C/c2ccc(-c3ccc(-c4noc(C)n4)cc3)cc2)cc1OCCN(C)C`, the inhibition amounted to 2.25%.
`Cc1cccc2nc(-c3ccc(-c4cccc(NC(=O)C(C)CN5CCN(C)CC5)c4)cc3)[nH]c12` (stereo not given): the inhibition was 0.81%.
Still for that read-out and setting: the figure for `CC1(C)NC(N)=NC(=N)N1OCCc1ccc(N)cc1` is 6.43%.
Regarding `CCNc1cc(C(=O)N[C@@H](Cc2ccccc2)[C@H](O)CNC(C)(C)CSCC(C)C)cc(N2CCCC2=O)c1`, the inhibition was 2.11%.
On the same count and under the same terms, the figure for `CN1CCN(c2ccc(-c3cc(-c4ccncc4)c(-c4ccc(Cl)c(O)c4)o3)cc2)CC1` is 0%.
On the same count and under the same terms, next, `COc1cccc(C(=O)NCc2nnc(S)n2-c2ccc(Cl)c(Cl)c2)c1`: 0.68%; `Nc1nccc2ccc(-c3ccc(OCc4ccccc4)cc3)cc12`: 2.36%; `COCC(C)n1c(SCC(=O)Nc2cc(C(F)(F)F)ccc2Cl)nc2ccccc2c1=O` (stereo not given): 4.88%.
On the same count and under the same terms, next, `COc1ccc(-c2ccc(NC(=O)c3ccc(Cl)cc3)cc2)cc1CN1CCCN(C)CC1`: 4.81%; `O=C(Nc1ccccc1)N(Cc1ccccc1-c1cccc(CNCCc2ccccc2)c1)C1CCN(Cc2ccccc2)CC1`: 0.26%; `O=C1CSc2ccc(CNC3CCN(CCc4c(Cl)cnc5ccc(Cl)cc45)CC3)nc2N1`: -0.05%.
For the compound `O=C(NCc1cccs1)[C@H](Cc1ccccc1)Nc1ccnc(NCC2CCCCC2)n1`, the inhibition is 10.5%.
In the case of `COc1ccc(S(=O)(=O)Nc2cc(C)cc(Br)c2OC)cc1N1CCN(C(=O)C(Cl)(Cl)Cl)CC1`, the inhibition stood at 0.79%.
With `CNC(=O)c1cc(NCCCNCc2ccc(Cl)c(C(F)(F)F)c2)nc2ccccc12`, the inhibition is -1.73%.
Consider `CSc1ccc2nccc(Nc3ccc(Oc4ccccc4)cc3)c2c1`, for which the inhibition was determined as 6.24%.
Same read-out and setting: next, `Cc1cc2nc(-c3ccc(/C=C/C(=O)NCCCc4ccccc4)cc3)[nH]c2cc1C`: 2.87%; `COc1ccc2c(c1CNCCCCCCNCc1c(OC)ccc3c1CCCC3)CCCC2`: 8.33%; `CN1CCN(c2ccnc3ccc(NC(=O)Nc4cccc5c(Br)cccc45)cc23)CC1`: 3.33%.
On the same count and under the same terms, the figure for `CCn1c(=O)c(C(=O)Nc2cc(Cl)c(OC)cc2OC)nc2ccccc21` is 9.32%.

A further assay concerns the target Glucose transporter (Leishmania mexicana) (UniProt O61059). Put plainly: ST_JUDE_LEISH: Cytotoxicity at 2uM final concentration against transgenic Leishmania Mexicana promastigotes LmGT2 that are glucose transport deficient and complemented with the L. Mexicana glucose transporter 2. Activity is measured by DNA content using SYBR green in vitro. The format is functional.
For `C(=N\Nc1nccc2sc(-c3cccnc3)cc12)/c1ccncc1`, the inhibition was found to be 1.98%.
Still for that read-out and setting: next, `O=C(Nc1ccc(Cl)c(C(F)(F)F)c1)c1ccc(Cl)c([N+](=O)[O-])c1`: 0.08%; `FC(F)(F)c1ccc2c(NN=Cc3cccc(Cl)c3)ccnc2c1`: 3.57%; `CO/C(=C\C=C\c1cc2cc(Cl)c(Cl)cc2[nH]1)C(=O)NCCCNC12CC3CC(CC(C3)C1)C2`: 0.89%.
The same measure, in the same setting: next, `Cc1nc(C)c(-c2ccc(Oc3ccc(Cl)c(Cl)c3)cc2)c(O)c1Br`: 0.06%.
With `N=c1n(Cc2ccccc2)c2ccccc2n1CC(O)c1ccc(Cl)cc1` (stereo not given), the inhibition came to 1.14%.
Still for that read-out and setting: next, `C=CCOc1ccc(C(=O)Nc2nonc2-c2ccc(OC)c(OC)c2)cc1`: 1.78%.
As to `Fc1ccc2[nH]c(-c3cccc(-c4ccc(CNCc5ccccc5)cc4)c3)nc2c1`, the inhibition was 4.2%.
On the same count and under the same terms, the figure for `Oc1ccc2[nH]c(-c3cccs3)nc2c1CN1CCC(O)(c2ccccc2)CC1` is 9.03%; for `O=C(Nc1ccc(NC2=NCCN2)cc1)c1ccc(C(=O)Nc2ccc(NC3=NCCN3)cc2)cc1` it is 6.75%; for `CC(=O)NCC(=O)NC1=NC(=N)N(OCc2ccc3ccccc3c2)C(C)(C)N1` it is 0.35%.
On the same count and under the same terms, next, `COc1cccc(NC(=O)c2ccc(NCCCN3CC(C)CC(C)C3)c([N+](=O)[O-])c2)c1` (stereo not given): 3.43%.
Regarding `Oc1ccc(CCNCCCCCCNCCc2ccc(Cl)c3ccccc23)cc1O`, the inhibition was -2.9%.
On the same count and under the same terms, next, `COc1ccc2ncc(F)c([C@@H](O)CN3CCC(NCc4cc5c(cn4)OCCO5)CC3)c2c1`: 3.93%; `Oc1ccc(CCNc2nc(NCc3ccccc3-c3ccccc3)nc(N3CCCNCC3)n2)cc1`: 0.48%.
The same measure, in the same setting: the figure for `CC(=O)N(C)c1cccc(C(=O)Nc2cccc(-c3ccc(-c4nc5cc(C(F)(F)F)ccc5[nH]4)cc3)c2)c1` is 4.63%; for `c1ccc(CNCc2cccc(-c3ccc(-c4nc5ccccc5[nH]4)s3)c2)cc1` it is 3.41%; for `CCC[C@@H]([C@@H](CC1CCCCC1)C(=O)NC(C(=O)Nc1nccs1)C(CC)c1ccccc1)N(O)C=O` (stereo not given in full) it is 0.64%.
Regarding `Oc1ccc(CCNc2nc(NCc3ccccc3-c3ccc(F)cc3)nc(N3CCNCC3)n2)cc1`, the inhibition turned out to be 6.39%.
The same measure, in the same setting: next, `O=C(Nc1cccc(C(F)(F)F)c1)c1ccc(S(=O)(=O)NCC2CCCN(CC3CCCCC3)C2)cc1` (stereo not given): -0.91%; `COc1ccc2[nH]ccc(=NN=Cc3cccc(Cl)c3)c2c1`: 11.7%; `COc1ccc(NC(=O)/C=C/c2ccc(-c3ccc(-c4noc(C)n4)cc3)cc2)cc1OCCN(C)C`: 0.27%.
Same read-out and setting: next, `Cc1cccc2nc(-c3ccc(-c4cccc(NC(=O)C(C)CN5CCN(C)CC5)c4)cc3)[nH]c12` (stereo not given): 5.85%; `CC1(C)NC(N)=NC(=N)N1OCCc1ccc(N)cc1`: 5.49%.
Take `CCNc1cc(C(=O)N[C@@H](Cc2ccccc2)[C@H](O)CNC(C)(C)CSCC(C)C)cc(N2CCCC2=O)c1`: the inhibition was -1.53%.
In the case of `CN1CCN(c2ccc(-c3cc(-c4ccncc4)c(-c4ccc(Cl)c(O)c4)o3)cc2)CC1`, the inhibition is -1.14%.
Same read-out and setting: next, `COc1cccc(C(=O)NCc2nnc(S)n2-c2ccc(Cl)c(Cl)c2)c1`: -0.3%.
Still for that read-out and setting: the figure for `Nc1nccc2ccc(-c3ccc(OCc4ccccc4)cc3)cc12` is 1.39%.
The same measure, in the same setting: next, `COCC(C)n1c(SCC(=O)Nc2cc(C(F)(F)F)ccc2Cl)nc2ccccc2c1=O` (stereo not given): 2.72%.
As to `COc1ccc(-c2ccc(NC(=O)c3ccc(Cl)cc3)cc2)cc1CN1CCCN(C)CC1`, the inhibition was 5.6%.
Take `O=C(Nc1ccccc1)N(Cc1ccccc1-c1cccc(CNCCc2ccccc2)c1)C1CCN(Cc2ccccc2)CC1`: the inhibition was -0.84%.
Same read-out and setting: next, `O=C1CSc2ccc(CNC3CCN(CCc4c(Cl)cnc5ccc(Cl)cc45)CC3)nc2N1`: -1.85%.
Turning to `O=C(NCc1cccs1)[C@H](Cc1ccccc1)Nc1ccnc(NCC2CCCCC2)n1`, the inhibition worked out at 10.6%.
Still for that read-out and setting: next, `COc1ccc(S(=O)(=O)Nc2cc(C)cc(Br)c2OC)cc1N1CCN(C(=O)C(Cl)(Cl)Cl)CC1`: -0.68%.
On the same count and under the same terms, the figure for `CNC(=O)c1cc(NCCCNCc2ccc(Cl)c(C(F)(F)F)c2)nc2ccccc12` is -2.48%.
With `CSc1ccc2nccc(Nc3ccc(Oc4ccccc4)cc3)c2c1`, the inhibition is 1.56%.
Take `Cc1cc2nc(-c3ccc(/C=C/C(=O)NCCCc4ccccc4)cc3)[nH]c2cc1C`: the inhibition turned out to be 1.65%.
In the case of `COc1ccc2c(c1CNCCCCCCNCc1c(OC)ccc3c1CCCC3)CCCC2`, the inhibition came to 7.55%.
Still for that read-out and setting: next, `CN1CCN(c2ccnc3ccc(NC(=O)Nc4cccc5c(Br)cccc45)cc23)CC1`: 2.86%; `CCn1c(=O)c(C(=O)Nc2cc(Cl)c(OC)cc2OC)nc2ccccc21`: 10.5%.

Broadly, the inhibition is the change of the read-out against control, counted positive when it falls.
